Results filed as inconclusive are left out. A number with no mark means an inactive call. The source made the active and inactive calls. The call rests on the fitted dose curve. Starred links: 1 amine or outer side, 2 acyl side, 3 side chain; linkers in the order of their positions; H or OH if unused. Positions of bridges follow the written chain, without caps; N, C: chain ends. Non-standard residues stand in square brackets, D forms with d. Residues, ends and D or L forms follow the SMILES beside them. Chains are numbered I, II in the order given. Actinocin(9to1) = Cc1c2oc3c(C)ccc(C(=O)[*:1])c3nc-2c(C(=O)[*:2])c(N)c1=O; NMeV = CN[C@H](C(=O)O)C(C)C; Sar = CNCC(=O)O
Each compound was assayed against Acetylcholinesterase (Homo sapiens) (UniProt P22303) (assay: Acetylcholinesterase (AChE) small molecule antagonists: fluorescence cell-based qHTS assay (AID 1347398; further: nearly all actives have a fitted effect of over 50% in size)). Conditions: SH-SY5Y cells; Potency: AChE activity; outcome: AChE activity; series mostly up to 115 µM; activity change, negative = inhibition: at the top concentration.
Chain of Acetylcholinesterase (Homo sapiens) (P22303 whole entry, looked up): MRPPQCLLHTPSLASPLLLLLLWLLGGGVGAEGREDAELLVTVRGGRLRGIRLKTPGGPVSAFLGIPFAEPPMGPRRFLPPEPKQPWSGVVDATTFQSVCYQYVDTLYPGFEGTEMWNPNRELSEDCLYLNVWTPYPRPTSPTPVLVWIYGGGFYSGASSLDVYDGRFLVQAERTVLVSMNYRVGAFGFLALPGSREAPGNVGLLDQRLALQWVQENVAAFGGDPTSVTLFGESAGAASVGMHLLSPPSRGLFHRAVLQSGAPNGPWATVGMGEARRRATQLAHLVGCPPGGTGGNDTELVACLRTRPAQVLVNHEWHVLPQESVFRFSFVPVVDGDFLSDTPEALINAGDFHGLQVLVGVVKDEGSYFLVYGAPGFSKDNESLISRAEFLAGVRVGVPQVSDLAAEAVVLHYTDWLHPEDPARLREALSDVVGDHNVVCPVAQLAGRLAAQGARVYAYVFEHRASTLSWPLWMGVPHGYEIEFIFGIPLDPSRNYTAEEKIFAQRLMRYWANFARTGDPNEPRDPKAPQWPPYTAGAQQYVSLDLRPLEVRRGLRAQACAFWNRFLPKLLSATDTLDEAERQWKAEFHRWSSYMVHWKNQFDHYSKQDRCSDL
Procedure, shortened: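 Cells (SH-SY5Y) attached overnight, were dosed with compound or DMSO vehicle for 30 min at 37 C, and then incubated 40 min at room temperature with acetylthiocholine and Thiolite Green; green fluorescence indexed AChE activity.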
On the % scale 0 is the no-effect control and ±100 the full control effect; potency means the concentration at half of the fitted maximal effect.

| Structure (SMILES) | Potency | activity change, negative = inhibition | outcome |
| --- | --- | --- | --- |
| CC(=O)Nc1cccc(O)c1 | inactive |  |  |
| C=CC(=O)OCCOCCOCCOCCOC(=O)C=C | inactive |  |  |
| O=C=NCCCCCCN=C=O | inactive |  |  |
| CCN=C1C=CC(=C(c2ccc(N(CC)CC)cc2)c2ccc(N(CC)CC)cc2)c2ccccc21 | 39.7 µM (active) |  |  |
| CC(C)(O)CCc1ccccc1 |  | 1.08% |  |
| Cc1ccc(C(C)C)cc2c(C)ccc1-2 |  | 0.715% [at 53.7 µM] |  |
| O=[N+]([O-])c1ccccc1C(F)(F)F | inactive |  |  |
| CCCCC/C=C\C/C=C\CCCCCCCC(=O)OC | inactive |  |  |
| CC(=O)OC/C=C(\C)CC/C=C(\C)CCC=C(C)C | inactive |  |  |
| Cc1c(C(C)C)c(=O)n(-c2ccccc2)n1C |  | 1.25% [at 53.7 µM] |  |
| CN(C)CCOC(c1ccccc1)c1ccc(Br)cc1 (stereo not given) |  | -14% [at 53.7 µM] |  |
| CCS(=O)(=O)c1ccc(OC)c(C(=O)OC)c1 |  | 8.24% [at 53.7 µM] |  |
| CCOC(OCC)OCC |  | 6.53% |  |
| COc1cc(O)cc(O)c1 |  | 1.72% [at 53.7 µM] |  |
| O=C(Cl)c1ccc(C(=O)Cl)cc1 | inactive |  |  |
| Cc1c(Cl)c(=O)oc2cc(O)ccc12 | 71 µM (active) |  |  |
| CC(C)(C)C(=O)CCc1ccc(Cl)cc1 |  | -2.2% |  |
| CC1=C(O)C(=O)OC1C (stereo not given) |  | 1.48% |  |
| CC(CC(C#N)(c1ccccc1)C(C)C)N(C)C (stereo not given) |  | -5% [at 53.7 µM] |  |
| O=C(O)c1cccc(C[C@@H]2COc3ccc(OCc4nc5cc(F)ccc5s4)cc3[C@@H]2O)c1 |  | -9.42% |  |

| Structure (SMILES) | Potency | activity change, negative = inhibition | outcome |
| --- | --- | --- | --- |
| CCCc1cc(C(N)=S)ccn1 |  | 0.418% [at 53.7 µM] |  |
| O=C1CCCc2ccccc21 |  | 5.25% |  |
| Nc1cccc(N)n1 | inactive |  |  |
| CC(C)CC(=O)CC(C)CC(C)C (stereo not given) | inactive |  |  |
| CCCCCNCCCCC | inactive |  |  |
| C#CCN[C@@H]1CCc2ccccc21 |  |  | inactive |
| C(=C(c1ccccc1)c1ccccc1)c1ccccc1 |  | 2.9% |  |
| CC(C)CCO |  | 2.71% |  |
| CCCCCN(CCCOC)C(=O)C(CCC(=O)O)NC(=O)c1ccc(Cl)c(Cl)c1 (stereo not given) |  | 4.55% [at 53.7 µM] |  |
| CC(CO)c1ccccc1 (stereo not given) |  | 0.635% |  |
| O=S(=O)(Oc1ccc(Cl)cc1)c1ccccc1 |  | -6.87% |  |
| O=C(c1ccccc1)c1ccc2n1CCC2C(=O)O (stereo not given) |  | 4.34% [at 53.7 µM] |  |
| CC(C)COC(=O)c1ccccc1 |  | 2.35% |  |
| CC(=O)CCC(C)C | inactive |  |  |
| O=C(Nc1ccccc1)OCC(CN1CCCCC1)OC(=O)Nc1ccccc1 (stereo not given) |  | -12% [at 53.7 µM] |  |
| C[C@H](CCC(=O)O)[C@H]1CC[C@H]2[C@@H]3CC[C@@H]4C[C@H](O)CC[C@]4(C)[C@H]3CC[C@]12C | inactive |  |  |
| Cc1c2oc3c(C)ccc(C(=O)N[C@@H]4C(=O)N[C@H](C(C)C)C(=O)N5CCC[C@H]5C(=O)N(C)CC(=O)N(C)[C@@H](C(C)C)C(=O)O[C@@H]4C)c3nc-2c(C(=O)N[C@@H]2C(=O)N[C@H](C(C)C)C(=O)N3CCC[C@H]3C(=O)N(C)CC(=O)N(C)[C@@H](C(C)C)C(=O)O[C@@H]2C)c(N)c1=O (I: T[dV]P[Sar][NMeV] / II: T[dV]P[Sar][NMeV]; ester I:1-I:C, II:1-II:C; linker I:N-II:N via Actinocin(9to1)) | inactive |  |  |
| CCCCC(CC)COC(=O)/C=C/c1ccc(OC)cc1 (stereo not given) | inactive |  |  |
| O=C1[C@H](CC[C@H](O)c2ccc(F)cc2)[C@@H](c2ccc(O)cc2)N1c1ccc(F)cc1 |  | -10.2% [at 53.7 µM] |  |
| CC(=O)CC/C=C(\C)CCC=C(C)C | inactive |  |  |

Reference: PubChem BioAssay (Tox21)
